D3 antag = antagonists of human D3 dopamine receptor | P35462 | D3R cells, DiscoveRx beta-arrestin luminescence, antagonist mode; hits give low values | max response, negative = inhibition, % | actives 2.5% (n = 360,000); in the data active = max response below about -50%; inconclusive = no clear call, values can overlap the other calls
Target sequence (P35462 whole entry, looked up): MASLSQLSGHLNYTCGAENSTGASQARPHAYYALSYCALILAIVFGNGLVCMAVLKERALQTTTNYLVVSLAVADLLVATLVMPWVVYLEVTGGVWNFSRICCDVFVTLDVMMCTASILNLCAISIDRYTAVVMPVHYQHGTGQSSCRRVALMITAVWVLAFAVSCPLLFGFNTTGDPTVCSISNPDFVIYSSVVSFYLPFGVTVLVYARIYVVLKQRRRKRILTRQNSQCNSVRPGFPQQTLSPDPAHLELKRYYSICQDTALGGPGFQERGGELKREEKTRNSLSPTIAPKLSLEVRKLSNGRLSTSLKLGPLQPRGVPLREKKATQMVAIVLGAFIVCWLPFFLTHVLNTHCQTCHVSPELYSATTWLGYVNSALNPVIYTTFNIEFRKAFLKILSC
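Cells plated overnight at 1500 cells/well, then exposed to library compounds with dopamine controls for 90 minutes at 37 degrees C. DiscoveRx reagent added for 30–60 minutes at room temperature; luminescence read, quantitative HTS format.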
D3 ag = D3 dopamine receptor (human) agonism; P35462; max activation, %; actives 0.58% (n = 410,000); AID 652048; D3R DiscoveRx beta-arrestin cells, luminescence, 90 min; in the data active = max activation above about 30%
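Agonist mode: compounds and dopamine controls were applied to plated cells for 90 min at 37 degrees C after an overnight attachment at 1500 cells/well. Luminescent read-out followed 30 - 60 minutes at room temperature with DiscoveRx detection reagent.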
Nrf2 activator = Nrf2 pathway activation | AREc32 ARE-luciferase reporter (MCF7-derived line), luminescence, 24 h | Potency, µM (highest dose often 46.1 µM), usual class: activators | actives 0.31% (n = 410,000) | AID 624171; also: nearly all actives have a fitted effect of over 65% in size
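Quantitative high-throughput format: AREc32 reporter cells, 1000 per well, received compound by pin transfer and were incubated 24 hr at 37 deg C, 5% CO2, before Steady-Glo luminescence detection.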
Glioma ERSR ind = inducers of ER stress response in human glioma cells | U87-MG GRP78 promoter luciferase reporter, 16 h | Potency, µM, usual class: activators | AID 602332 | actives 0.02% (n = 420,000); also: series mostly up to about 76 µM; nearly all actives have a fitted effect of over 35% in size
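Stably transfected U87-MG glioma cells carrying a GRP78-based luciferase sensor; 16 h compound incubation. Luminescence end-point read 10 min after Bright-Glo addition at room temperature.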
Hits are given with their value; n = inactive; u = inconclusive; x = no result shown; [ ] = another dose, or the depositor's remark. Only some compounds are listed: those with a hit (about 3% of all), similar ones and a draw of the others. Unless noted, calls follow the shape of the dose curve; as a rule, active = well fitted curve in the direction sought with a large enough effect; inconclusive = small, poorly fitted or top-dose-only effect, or another doubt; inactive = no such curve, though single readings can be large; an effect the other way counts as inactive or inconclusive.

SMILES	D3 antag	D3 ag	Nrf2 activator	Glioma ERSR ind
COc1ccc(-c2[nH]c(-c3ccc(Cl)cc3)nc2SCC(=O)NCC2CCCO2)cc1 (configuration not stated)	x	n	n	n
COc1cc(/C=N/NC(=O)c2cccnc2)ccc1OS(=O)(=O)c1ccc(C)cc1	n	n	n	n
CC(=O)NC(NC(=S)Nc1ccc(N=Nc2ccccc2C)cc1C)C(Cl)(Cl)Cl (configuration not stated)	-81	n	n	n
CN(C)S(=O)(=O)Oc1cccc(C(=O)Nc2ccc(Cl)c(Cl)c2)c1	-52.9	n	n	n
CCCc1cc(C(=O)Nc2cccc(Cl)c2)no1	u	n	n	n
COc1cccc(-c2nnc(SCC(=O)Nc3cc(C)on3)o2)c1	-65	n	n	n
CCS(=O)(=O)c1ncc(Cl)c(C(=O)Nc2ccccc2OC)n1	-63.6	n	n	u
COc1cccc(C2(CC(=O)N3CCN(c4ccccn4)CC3)CC(=O)N(C3CCCC3)C2=O)c1 (configuration not stated)	x	x	x	n
COCCn1nnnc1C(c1cccc(C#N)c1)N1CCCCCC1 (configuration not stated)	-75	n	n	n
CC1=NN(C(N)=S)C(=O)C1N=Nc1ccccc1O (configuration not stated)	n	n	u	n
O=S1(=O)[C@H]2C[C@H](CO)O[C@@]2(CO)CN1Cc1ccc(-c2ccc(F)cc2)cc1	n	31	n	n
CCC(C)NC(=O)c1cccc(NC(=O)c2nsc3ccccc23)c1 (configuration not stated)	x	n	n	n
O=C1C2CCCN2C(=O)N1CCCN1CCN(c2cccc(Cl)c2)CC1 (configuration not stated)	-50	n	n	n
Cc1nn(C)c(Sc2ccccc2N)c1[N+](=O)[O-]	n	n	14.1µM	n
NC(=O)C(OC(=O)CNC(=O)C1CCCCC1)c1ccccc1 (configuration not stated)	x	x	x	n
CC1(C)CC(=O)c2c(O)cc(OCC(=O)Nc3ccc(CCO)cc3)cc2O1	n	34	n	n
CN(Cc1ccccc1)C(=O)C1CCCN(Cc2ccc(Cl)cc2)C1 (configuration not stated)	-68	n	n	n
O=C(c1ccc(Br)cc1)N1CCN(Cc2ccccc2)CC1	u	n	n	n
Cn1c(CCN2CCN(c3ccccn3)CC2)nc2cc(NS(=O)(=O)c3ccccc3)ccc21	n	n	n	n
O=C1C=CC(=O)N1Cc1ccncc1	n	n	n	n
Cc1c(NC(=O)Cn2[nH]c(=O)c3ccccc3c2=O)c(=O)n(-c2ccccc2)n1C	-52	n	n	n
O=C(Cn1c(O)c(/C=C2\C=Nc3ccc(Br)cc32)sc1=O)N1CCCC1	u	n	n	n
Cn1ccnc1Sc1cc(NCCCO)c([N+](=O)[O-])c2nonc12	-112.0	n	n	n
COc1ccc(CNC(C)CCc2ccccc2)cc1 (configuration not stated)	-55.2	n	n	n
Cc1ccccc1CN1CCN(C(=O)c2ccco2)CC1	n	n	n	n
SMILES	D3 antag	D3 ag	Nrf2 activator	Glioma ERSR ind
O=C(O)c1ccccc1NC(c1ccccc1)c1ccc2cccnc2c1O (configuration not stated)	-95.3	n	n	n
C=C(Br)COC(c1ccco1)[C@H](Cc1ccccc1)NC(=O)OC(C)(C)C (some centres not stated)	x	x	x	n
COC(=O)c1c(-c2cccs2)csc1NC(=O)c1ccc(OC)c(OC)c1	x	n	n	n
COc1ccc(C=C2c3ccccc3C(=O)c3ccccc32)cc1O	x	x	x	n
CCOC(=O)c1c(C)oc2nc(C)nc(Nc3cc(C)cc(C)c3)c12	x	n	n	n
COc1cccc(OCC(O)CN2CCC(Cc3ccccc3)CC2)c1 (configuration not stated)	n	n	n	n
CCOC(=O)Cc1cc(C(=O)Nc2ccc(Br)cc2)sc1-c1ccc(C)cc1	x	n	n	n
Nc1ccc(/C=C/c2ccnc3ccccc23)cc1	x	x	x	n
COc1cc(-c2nc(-c3cccc(C)c3)no2)cc(OC)c1OC	n	58.1	u	n
CCSc1ncc(Cl)c(C(=O)Nc2ccc(S(=O)(=O)N3CCC(C)CC3)cc2)n1	x	n	n	n
COc1ccc(C)cc1NCc1nnc2n1CCCCC2	x	n	n	n
CN(Cc1ccc(Cl)cc1)C(CCc1ccccc1)C(=O)NC1CCCCC1 (configuration not stated)	-60	n	n	n
CCCCn1c(-c2cccc(Br)c2)nc2cc3[nH]c(=O)c(C(C)C)nc3cc21	n	62.5	n	n
O=C1/C(=C/C=C/c2ccco2)SC(=S)N1c1ccc(O)cc1	n	n	10µM	n
O=C1/C(=C\c2ccco2)SC(=S)N1c1ccc(O)cc1	n	n	n	n
CC(=NNc1nc2ccccc2s1)c1ncccn1	n	n	11.2µM	n
O=C(CSc1cn(CCNC(=O)c2c(F)cccc2F)c2ccccc12)Nc1ccc(F)cc1	x	n	n	n
CCCn1c(Nc2nc3ccccc3n2C)nc2ccccc21	-101.9	n	n	u
Cc1cc(C)cc(OCC(O)CN2CCN(C(=O)c3ccco3)CC2)c1 (configuration not stated)	n	n	n	n
Nc1nc(CN2CCCCCC2)nc(Nc2ccccc2)n1	u	n	n	n
O=C(Nc1cc(F)ccc1F)c1cnn2c1NC(=C1CC1)C=C2C(F)F	x	x	x	n
COc1cccc(CNC(=O)NCc2noc3ccc(C)cc23)c1	x	n	n	n
O=[N+]([O-])c1c(NCCCO)cc(Sc2ccc(Cl)cc2)c2nonc12	-112.5	n	n	n
COc1ccccc1CCn1cnc(C)c1CC(C)C	-77.9	n	n	x
Cc1ccc(C(=O)CSc2ncnc3ccccc23)o1	n	n	12.6µM	n
SMILES	D3 antag	D3 ag	Nrf2 activator	Glioma ERSR ind
COc1ccc(C)cc1NC(=O)c1sc2nc(-c3ccc(F)cc3)cn2c1C	x	n	n	n
O=C(c1ccc(Br)s1)N1CCN(Cc2ccc3c(c2)OCO3)CC1	-95	n	n	n
CCOc1cccc(CN2CCCC(C(=O)c3cc(Cl)ccc3OC)C2)c1O (configuration not stated)	-106	n	n	n
O=S(=O)(c1ccccc1)N1CCN(CC2CC3C=CC2C3)CC1 (configuration not stated)	n	n	n	n
Cc1ccc(-c2c3c(=O)n(C)c(=O)n(C)c3c3n2-c2ccccc2NC3c2ccc(C)cc2O)cc1 (configuration not stated)	x	47.1	n	n
Cc1ccccc1CS(=O)(=O)c1cnc2ccccc2n1	u	n	8.91µM	n
COc1ccc(CCNC/C=C/c2ccccc2)cc1	-59	n	n	n
O=C(c1cccnc1)C1CCCN(Cc2ccc3c(c2)CN(C(=O)c2cccs2)CCO3)C1 (configuration not stated)	x	x	x	n
Cn1c(CCN2CCN(c3ccccn3)CC2)nc2cc(NC(=O)COc3ccccc3)ccc21	n	44	n	n
Cc1ccnc2ccc3ccccc3c12	x	x	x	n

Bioassay records (PubChem BioAssay)
